Our source for the Potency values is PubChem BioAssay (NCATS).

A short description of assay [1]: Quantitative High-Throughput drug screen in 47 multiple myeloma cell lines against the NCATS MIPE library collection: INA6_PLB cell viability assay (AID 1918965; also: nearly all actives have a fitted effect of over 55% in size). An outline of the steps:
(§1)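 We plated 500 myeloma cells per well, pinned in MIPE 4.0 compounds, and incubated for 48 hours at 37C. ATP was then quantified with CellTiter-Glo, with DMSO and media-only wells defining 100% and 0%.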

A short description of assay [2]: Quantitative High-Throughput drug screen in 47 multiple myeloma cell lines against the NCATS MIPE library collection: JJN3_DSMZ cell viability assay (AID 1918966; also: nearly all actives have a fitted effect of over 50% in size). An outline of the steps:
(§2)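 Steps: seed 500 cells per well; pin-transfer MIPE 4.0 library; incubate 48 h at 37C, 5% CO2, humidified; add CellTiter-Glo, 5 min room temperature; read luminescence.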

Assay [3] is described as follows: Quantitative High-Throughput drug screen in 47 multiple myeloma cell lines against the NCATS MIPE library collection: H1112_PLB cell viability assay (AID 1918967; also: nearly all actives have a fitted effect of over 30% in size). An outline of the steps: as §2
Assay [4] is described as follows: Quantitative High-Throughput drug screen in 47 multiple myeloma cell lines against the NCATS MIPE library collection: Karpas25_ECACC cell viability assay (AID 1918968; also: nearly all actives have a fitted effect of over 35% in size). An outline of the steps:
as §2

The nature of assay [5]: Quantitative High-Throughput drug screen in 47 multiple myeloma cell lines against the NCATS MIPE library collection: KMS12BM_JCRB cell viability assay (AID 1918971). Also: nearly all actives have a fitted effect of over 35% in size. An outline of the steps:
(§3)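 Luminescent ATP measurement with CellTiter-Glo gives viability, scaled between DMSO-only wells (100%) and media-only wells (0%). Cells, 500 per well, faced library compounds for 48 hours at 37C.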

The nature of assay [6]: Quantitative High-Throughput drug screen in 47 multiple myeloma cell lines against the NCATS MIPE library collection: KMS12PE_JCRB cell viability assay (AID 1918972). Also: nearly all actives have a fitted effect of over 30% in size. As to viability: series mostly up to about 46 µM. An outline of the steps:
as §1

A short description of assay [7]: Quantitative High-Throughput drug screen in 47 multiple myeloma cell lines against the NCATS MIPE library collection: KMS20_JCRB cell viability assay (AID 1918973). Also: nearly all actives have a fitted effect of over 45% in size. An outline of the steps:
as §2

Assay [8] in a line: Quantitative High-Throughput drug screen in 47 multiple myeloma cell lines against the NCATS MIPE library collection: KMS27_JCRB cell viability assay (AID 1918970). Also: nearly all actives have a fitted effect of over 30% in size. The gist of the method:
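Each line is seeded at 500 cells per well and treated with library compounds for 48 hours under 37 °C, 5% CO2. CellTiter-Glo is then added for 5 min at room temperature before median relative luminescence is recorded.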

Assay [9] is described as follows: Quantitative High-Throughput drug screen in 47 multiple myeloma cell lines against the NCATS MIPE library collection: KMS26_JCRB cell viability assay (AID 1918975). Also: nearly all actives have a fitted effect of over 45% in size. The gist of the method:
as §3

Results filed as inconclusive are left out. Calls of active or inactive are those of the source. Calls follow the shape of the dose curve; as a rule, active = well fitted cell-killing curve with a large enough effect; inconclusive = small, poorly fitted or top-dose-only effect, or effect the other way; inactive = no such curve, though single readings can be large or run the other way.
Potency is read from the fitted curve at half-maximal effect.

`Cc1ccc(Nc2cc(-c3cccc(N4C(=O)c5ccccc5C4=O)c3)ncn2)cc1NS(C)(=O)=O`: the Potency was 16.6 µM (active) in assay [1]; 18.7 µM (active) in assay [2]; 18.7 µM (active) in assay [3]; 11.8 µM (active) in [4]; 20.9 µM (active) in assay [5]; 26.4 µM (active) in assay [6]. For the same compound, in [7], the Potency was 26.4 µM (active).
`O=C1C(Cl)=C(NCCN2CCOCC2)C(=O)c2ncccc21`: the Potency is 2.96 µM (active) in assay [1]; 3.72 µM (active) in assay [2]; 11.8 µM (active) in assay [3]; 2.64 µM (active) in assay [4]; 2.64 µM (active) in assay [8]; 2.96 µM (active) in assay [5]. Also, the Potency in assay [6] was 3.32 µM (active); in assay [7] it was 4.69 µM (active); in assay [9], 6.62 µM (active).
Regarding `O=c1cc(N2CCOCC2)oc2c(-c3cccc4c3sc3ccccc34)cccc12`, the Potency in [1] was 2.96 µM (active); in assay [2], 14.8 µM (active); in assay [3], 16.6 µM (active); in assay [4], 4.18 µM (active); in assay [8] it was 18.7 µM (active); in [5], 16.6 µM (active). For the same compound, the Potency is 11.8 µM (active) in [6], 13.2 µM (active) in assay [7] and 20.9 µM (active) in assay [9].
With `O=C(CCCCCCC(=O)Nc1ccccc1)NO`, the Potency was 0.935 µM (active) in [1]; 3.32 µM (active) in assay [2]; 4.18 µM (active) in assay [3]; 1.48 µM (active) in assay [4]; 3.72 µM (active) in assay [8]; 2.35 µM (active) in assay [5]. In addition, in assay [6], the Potency is 1.66 µM (active).
Turning to `Cc1nc(N)sc1-c1ccnc(Nc2ccc(N3CCOCC3)cc2)n1`, the Potency in assay [1] is 1.48 µM (active); in assay [2], 11.8 µM (active); in assay [3] it was 16.6 µM (active); in [4], 5.9 µM (active); in assay [8], 6.62 µM (active); in [5], 14.8 µM (active). The Potency in assay [6] is 2.64 µM (active); in assay [7] it was 7.43 µM (active).
For the compound `O=C(O)c1c(Cl)c(Cl)c(Cl)c(Cl)c1-c1c2cc(I)c(=O)c(I)c-2oc2c(I)c(O)c(I)cc12`, the Potency is 10.5 µM (active) in assay [1]; 5.9 µM (active) in assay [2]; 3.32 µM (active) in assay [3]; 7.43 µM (active) in assay [4]; 10.5 µM (active) in assay [6].
As for `NC(=O)c1cccc(-c2cc(Nc3ccc(OC(F)(F)F)cc3)ncn2)c1`, the Potency in assay [1] was 14.8 µM (active); in assay [4] it was 8.33 µM (active); in [8], 18.7 µM (active); in assay [5], 23.5 µM (active); in assay [6], 16.6 µM (active).
Turning to `Clc1cc(Cl)cc(CNc2ncncc2-c2ccc3c(c2)OCO3)c1`, the Potency in [1] was 16.6 µM (active); in assay [8] it was 18.7 µM (active).
As to `c1ccc2c(-c3cnn4cc(-c5ccc(N6CCNCC6)cc5)cnc34)ccnc2c1`, the Potency in [1] was 2.35 µM (active); in assay [3], 3.32 µM (active); in assay [5] it was 14.8 µM (active).
Consider `O=C(Nc1ccccc1Br)N[C@@H]1CCN(c2ccc(C(F)(F)F)cn2)C1`, for which the Potency was 16.6 µM (active) in assay [1] and 18.7 µM (active) in [4]. Also, the Potency entry in [6] is “inactive”.
On to `NC(=O)c1cccc2[nH]c(-c3ccc([C@H]4CCCN4)cc3F)nc12`, for which the results for the Potency in assay [1] and in [8] were 14.8 µM (active) and 23.5 µM (active), respectively.
Take `CCCCCN(C)CCC(O)(P(=O)(O)O)P(=O)(O)O`: the Potency entry in assay [1], in assay [3], in assay [4], in [8] and in assay [9] was “inactive” in each case.
Consider `Cc1ccccc1C(C(=O)NC1CCCCC1)N(C(=O)Cn1ccnc1C)c1cccc(F)c1` (stereo unspecified), for which the Potency entry in assay [1] and in assay [8] was “inactive” each time. The Potency in [4] is 18.7 µM (active); in [5] it was 8.33 µM (active); in assay [6], 2.35 µM (active).
With `N#CC1(c2ccc(NC(=O)c3cccnc3NCc3ccncc3)cc2)CCCC1`, the Potency in assay [1] was 18.7 µM (active); in assay [5], 23.5 µM (active); in [6], 0.469 µM (active). For the same compound, the Potency entry in assay [3] and in assay [8] was “inactive” each time.
Regarding `CC(=O)Nc1ccc([C@H](C)C(=O)Nc2ncc(C(C)C)s2)cc1`, the Potency in assay [1] is 4.18 µM (active); in [3], 4.18 µM (active); in [4], 1.05 µM (active); in [5], 2.35 µM (active); in assay [7], 3.32 µM (active); in assay [9] it was 1.32 µM (active).
In the case of `O=C(O)c1ccc(-c2cc3cccnc3c(-c3ccc4nonc4c3)n2)cc1`, the Potency was 20.9 µM (active) in assay [1]; 23.5 µM (active) in assay [4]; 20.9 µM (active) in [5]; 20.9 µM (active) in assay [6]; 11.8 µM (active) in assay [7].
As to `CCOC(CN1C(=O)[C@](CC(=O)Nc2ccc(C)cc2)(NC(=O)Nc2ccc(C)cc2)c2ccccc21)OCC`, the Potency in assay [1] is 23.5 µM (active); in assay [8], 26.4 µM (active). In addition, the Potency entry in [3] was “inactive”.
Take `CC(C)C(=O)Nc1ncc(-c2cc(C(F)F)nn2-c2c(Cl)cccc2Cl)s1`: the Potency was 23.5 µM (active) in assay [1]; 20.9 µM (active) in [4]; 14.8 µM (active) in assay [8]; 26.4 µM (active) in assay [5]; 16.6 µM (active) in assay [6]; 18.7 µM (active) in assay [9].
On to `CN(C[C@@H]1COCCO1)S(=O)(=O)Nc1ccc2ccc3ncc(-c4cnn(C)c4)cc3c(=O)c2c1`, for which the Potency in assay [1] is 4.18 µM (active); in [3] it was 1.66 µM (active); in [4], 3.32 µM (active); in assay [5] it was 16.6 µM (active); in assay [6], 0.743 µM (active); in [7], 1.18 µM (active).
In the case of `NS(=O)(=O)c1ccc(NC2=CC(=O)c3ccccc3C2=O)cc1`, the Potency in assay [1] is 11.8 µM (active); in [4], 0.833 µM (active); in [8], 1.32 µM (active); in assay [6], 0.526 µM (active); in assay [9] it was 3.72 µM (active). Also, the Potency result in assay [5] is “inactive”.
`CC(C)(C)c1cc(C(=O)O)c(NC(=O)Nc2ccc3[nH]ncc3c2)s1`: the Potency result in assay [1], in assay [3], in assay [8] and in [9] was “inactive” each time.
Take `CNC(=O)c1ccccc1Sc1ccc2c(C=Cc3ccccn3)n[nH]c2c1`: the Potency in assay [1] is 18.7 µM (active); in assay [3], 0.296 µM (active); in assay [4], 16.6 µM (active); in assay [5] it was 16.6 µM (active); in [6] it was 1.66 µM (active).
